Shown are actives, neighbours in structure and some others; about 8.7% of the full set was active somewhere.
Pf growth 96h – P. falciparum growth inhibition at 96 hour, primary screen for plastid delayed-death inhibitors; P. falciparum luciferase reporter growth, 96 h; Potency, µM (highest dose often 28.7 µM), for inactives: at the highest dose activity change, negative = inhibition, hits mostly inhibitors; 6.9% of 320,000 active
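Two-generation exposure (96 h) targets delayed-death phenotype. Reporter parasites carrying integrated firefly luciferase, in red cells at 2% hematocrit and 0.05% parasitemia final, kept at 37 C, 5% CO2; luminescence loss indicates inhibition.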
Pf growth 48h – P. falciparum growth inhibition at 48 hours (one generation) | 5.9% of 310,000 active | P. falciparum luciferase growth in erythrocytes, 48 h | AID 504832 | Potency, µM (top dose mostly 28.7 µM), inactives show at the highest dose activity change, negative = inhibition, most hits filed as inhibitors
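Read-out is firefly luciferase luminescence from an integrated reporter in P. falciparum, so falling signal marks reduced parasite growth. Infected erythrocytes were at 2% hematocrit and 0.1% parasitemia (final) in Albumax-supplemented RPMI 1640.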
VACV mCherry inh – inhibitors of vaccinia virus infection (mCherry reporter signal); Vaccinia virus mCherry reporter infection, fluorescence; Potency, µM (doses to about 36.5 µM), for inactives: top-dose activity change, negative = inhibition, hits mostly inhibitors; 0.63% of 310,000 active; AID 720579; calls by dose curve; tested in A549 cells; also: nearly all actives have a fitted effect of over 35% in size
AMA1 RON2 block – AMA1-RON2 (P. falciparum) interaction inhibition | AlphaScreen AMA1-biotinylated RON2 peptide binding | Potency, µM (top dose mostly 58.2 µM), for the others: at the highest dose activity change, negative = inhibition, usual class: inhibitors | 0.2% of 360,000 active | AID 720542;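 also: 0% = vehicle wells and -100% = peptide control; nearly all actives have a fitted effect of over 45% in size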
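AMA1 (3D7) with his tag at 25 nM final met compounds first, then biotinylated RON2 peptide at 25 nM; detection used donor plus acceptor beads, 10 µg/mL apiece, read by AlphaScreen after 30 min at room temperature.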
Vaccinia Venus – inhibitors of vaccinia virus (Venus reporter). Vaccinia virus Venus reporter expression, fluorescence. 0.46% of 330,000 active. AID 720580. Potency, µM (top dose mostly 36.5 µM), inactives show at the top dose activity change, negative = inhibition, hits mostly inhibitors; calls by dose curve; tested in A549 cells; also: nearly all actives have a fitted effect of over 30% in size
The depositor's hits bear a star; i = inactive; ? = inconclusive; . = not tested or not shown; [ ] = dose if it differs, or a comment. Unless noted, calls follow the shape of the dose curve; as a rule, active = well fitted curve in the direction sought with a large enough effect; inconclusive = small, poorly fitted or top-dose-only effect, or another doubt; inactive = no such curve, though single readings can be large; an effect the other way counts as inactive or inconclusive. Unless noted, % is scaled to controls: 0 for no effect and ±100 for the full control effect; potency is read from the fitted curve at half-maximal effect.

SMILES	Pf growth 96h	Pf growth 48h	VACV mCherry inh	AMA1 RON2 block	Vaccinia Venus
COc1cc2c(cc1OC)C(COc1ccccc1OC)N(C(=O)CC(C)C)CC2 (stereo not drawn)	.	.	3%	.	0%
CCN1C(=O)CC(C(C)C)N(C2CCCC2)c2nc(Nc3ccc(C(=O)NC4CCN(C)CC4)cc3OC)ncc21 (stereo not drawn)	.	.	?	-2%	10µM*
Cc1ccc(S(=O)(=O)N(C)C)cc1NC(=O)CN1CCN(Cc2ccccc2)CC1	-15%	3%	1%	-4%	-7%
O=C(NC1CCCCC1)c1cc2ccccc2cc1O	1.9µM*	5.2µM*	?	13%	-20%
O=C(Oc1ccccc1)c1cccc2cccc(C(=O)Oc3ccccc3)c12	10µM*	?	.	2%	.
CCC(CC)COC(=O)C(C#N)c1nc2ccccc2nc1N1CCN(CC)CC1 (stereo not drawn)	46%	10µM*	.	-4%	.
CC(=O)NCc1ccc(C(=O)CCl)s1	?	4.1µM*	-20%	-3%	-1%
O=C(c1ccc(F)cc1)[C@@H]1[C@@H](C(=O)c2ccccc2)[C@@]2(C(=O)Nc3ccccc32)[C@H]2c3ccccc3C=CN12	5.2µM*	?	.	.	.
CC(=O)OC1CC[C@@]2(C)C3CC(=O)[C@]4(C)C(C(C)=O)=CCC4C3CC[C@H]2C1 (stereo partly drawn)	.	.	i	.	0%
CCOC(=O)C1CCN(c2nc3ccccc3nc2C(C#N)C(=O)OCCOC)CC1 (stereo not drawn)	?	?	i	21%	-20%
COc1cc(C(=O)NCc2ccccc2)ccc1OC(F)F	?	4%	-19%	0%	-14%
CCCCCC(=O)N1CCN(CCN=CC2=C(O)CC(c3ccc(OC)c(OC)c3)CC2=O)CC1 (stereo not drawn)	.	9%	-2%	10%	-16%
Oc1ccc(Cl)cc1C1=NNC(c2cccs2)C1 (stereo not drawn)	12µM*	3.3µM*	?	82%	-8%
Cc1ccc(-c2csc(/C(C#N)=C/Nc3ccc4c(c3)OCCO4)n2)cc1	78%	34%	-20%	-4%	?
Cc1cccc(-c2nnc(SCCC(=O)O)o2)c1	.	.	-6%	.	0%
O=C(Nc1ccc(S(=O)(=O)N2CCC(C(=O)NC3CCCCC3)CC2)cc1)c1ccco1	26%	?	-24%	32%	-13%
Cc1ccc(CN2CCN(Cc3ccon3)CC2CCO)cc1 (stereo not drawn)	10µM*	-2%	-1%	5%	10%
CC1=C(C(=O)Nc2c(C)cc(C)cc2C)C2(CCN(C(C)C)CC2)OC1=O	.	.	-10%	.	-3%
O=S(=O)(c1cccc(F)c1)N1CCN(C(=S)NCc2ccccc2)CC1	?	3.7µM*	-19%	-5%	-1%
CCC1C/C(=C/c2ccco2)C(=O)/C(=C/c2ccco2)C1 (stereo not drawn)	9.3µM*	-11%	.	.	.
CCC(C(=O)NCCCc1ccccc1)n1nc(C)c2c(C)n(-c3ccccc3)nc2c1=O (stereo not drawn)	-27%	-4%	-29%	2%	-14%
COc1ccc(CNCCC(c2ccccc2)c2ccc(OC(C)C)cc2)cc1OC (stereo not drawn)	?	9.3µM*	?	-17%	-24%
Cc1ccc(-c2cnc(NCc3c(F)cccc3Cl)n2C)cc1	.	.	-19%	.	-7%
CCN(CC)c1ccc(/C=C/c2sc3ccccc3[n+]2CCCCI)cc1	.	.	i	.	i
Cc1cc(-c2ccnc(-n3ncc(C(=O)NCC4COCCO4)c3C3CC3)n2)c(C)s1 (stereo not drawn)	.	.	-9%	.	-21%
SMILES	Pf growth 96h	Pf growth 48h	VACV mCherry inh	AMA1 RON2 block	Vaccinia Venus
CCCn1c(=O)c(C(=O)NCCc2ccccc2)c(O)c2ccccc21	15µM*	215%	-16%	13%	-17%
CCCC12CN(C(=O)c3ccc([N+](=O)[O-])cc3)CC(C)(CN(C(=O)c3ccc([N+](=O)[O-])cc3)C1)C2=O	10µM*	12µM*	-12%	17%	-13%
COc1ccc(C2CC(=O)C(C=NCCN3CCNCC3)=C(O)C2)cc1OC (stereo not drawn)	13µM*	-1%	.	.	.
COC(=O)C1=C(c2ccc(C(C)=O)cc2)C[C@@H]2CC[C@H]1N2C(=O)N1CCC(O)(c2ccc(Cl)cc2)CC1	?	10µM*	-11%	-3%	-24%
CN(Cc1ccco1)S(=O)(=O)c1ccc2c(c1)CCN2C(=O)CCC(=O)O	13µM*	-16%	i	-2%	-4%
CCCn1c2ccccc2c2cnn(CC(=O)N3CCCC(C)C3)c(=O)c21 (stereo not drawn)	.	.	i	.	-15%
Cc1ccc(NC(=O)CN2C(=O)CCc3cc(S(=O)(=O)N4CCOCC4)ccc32)cc1F	.	.	-8%	.	1%
COc1ccc(C2Sc3nncn3N2Cc2ccc(C#N)cc2)cc1 (stereo not drawn)	13µM*	-9%	i	-1%	-7%
CCCCCn1c(=O)[nH]c2cc(C(=O)Nc3cc(OC)cc(OC)c3)ccc2c1=O	.	.	-10%	.	-6%
Cc1noc(C)c1S(=O)(=O)NCCCN1CCN(Cc2ccccc2)CC1	4.7µM*	10%	.	.	.
CC1=C(C(N)=O)C(c2ccc(C(C)C)cc2)n2nc(SCc3ccccc3)nc2N1 (stereo not drawn)	.	.	4%	.	7%
CCC1CCCCN1CC(=O)c1c(C)[nH]c2ccccc12 (stereo not drawn)	-27%	4%	.	42%	16%
CCC(c1nnnn1CS(=O)(=O)c1ccc(C)cc1)N1CCN(c2nc3ccccc3s2)CC1 (stereo not drawn)	9%	8.3µM*	i	6%	-19%
O=S(=O)(Nc1ccc2nc(C(F)(F)F)[nH]c2c1)c1ccccc1	18%	12µM*	-12%	6%	-25%
Clc1ccc(C[n+]2cc(-c3ccccc3)n3c2CCCCC3)c(Cl)c1	2.6µM*	0.74µM*	.	-7%	.
CC(C)c1ccc(C2c3[nH]c4ccccc4c3C[C@H]3C(=O)N(c4ccccc4C(=O)N4CCC[C@H]4C(=O)O)C(=O)N23)cc1 (stereo partly drawn)	?	6.6µM*	0%	-11%	3%
CCC1CN(C(=O)Nc2ccccc2C(F)(F)F)c2ccccc2O1 (stereo not drawn)	.	.	-8%	.	-3%
COc1ccc(-n2c(C)c3c(OC)cccc(=O)c3c2C)cc1	10µM*	?	-16%	4%	-7%
COc1cccc(CNC(=O)Cn2c(SCC(=O)Nc3ccc(C)c(C)c3)nc3ccccc32)c1	.	.	-29%	.	-25%
Cc1cc(C)nc(N2CCCC(C(=O)Nc3nc4ccc(S(C)(=O)=O)cc4s3)C2)n1 (stereo not drawn)	.	7.4µM*	.	-7%	.
COc1cccc(CNC(=O)CN(c2ccc(C(C)C)cc2)S(=O)(=O)c2c(C)n[nH]c2C)c1	.	.	i	.	-14%
Cc1ccc(C)c(N2CCN(C(=O)CCS(=O)(=O)c3ccc4c(c3)CC(=O)N4C)CC2)c1	.	.	-12%	.	-12%
COc1ccc(-c2csc(NC(=O)c3cc(-c4cccs4)nc4ccccc34)n2)c(OC)c1	?	?	-10%	0%[11.6 µM]	-5%
Cc1c(NC(=O)c2sc3ccccc3c2Cl)cccc1-c1nc2ccccc2o1	.	.	-20%	.	-6%
COc1ccc2c(c1)CC(C(=O)Nc1cc(OC)c(OC)c(OC)c1)CO2 (stereo not drawn)	.	.	-11%	.	-15%
C=C(/C=C/c1ccc(N(C)C)cc1)c1nc2ccccc2s1	.	.	-24%	.	-27%

Assay outcomes deposited in PubChem BioAssay by National Center for Advancing Translational Sciences (NCATS).
